Compound activity: PubChem BioAssay, National Center for Advancing Translational Sciences (NCATS)
Sampled rows, rich in hits. Any-hit rate of the full collection: about 12%.
BAZ2B inh = blocks human BAZ2B | 360,000 compounds, 4.4% hits | AID 504333 | AlphaScreen BAZ2B-H3K14Ac peptide displacement | Potency, µM (series often up to 114 µM), for inactives: top-dose activity change, negative = inhibition, most hits filed as inhibitors; further: potency means the concentration at half of the fitted maximal effect; on the % scale 0 is the no-effect control and ±100 the full control effect; nearly all actives have a fitted effect of over 60% in size
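Multi-concentration screen (max 110 uM) measuring displacement of acetylated histone H3 peptide from BAZ2B by AlphaScreen, using 50 nM protein, 50 nM peptide and 10 ug/mL streptavidin donor plus Ni-chelate acceptor beads.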
PI5P4K alpha inh = blocks human PI5P4K alpha kinase activity; P48426; PI5P4Kalpha enzyme, ADP-Glo luminescence, 60 min; stronger effect = lower value; max response, %; 330,000 compounds, 1.2% hits; active means max response of -50% or lower; inconclusive means between -30% and -50%; inactive means -30% or higher; further: value at the top dose of about 77 µM; on the % scale 0 is the no-effect control and ±100 the full control effect
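ADP-Glo luminescence end-point read after a 60 min room-temperature kinase reaction of PI5P4Kalpha plus substrate, initiated with ATP at 5 microM final. Buffer: 0.038 M HEPES pH 7.4, EGTA, 0.1% CHAPS, 5% DMSO.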
HP1b binding inh = blocks HP1-beta chromodomain binding to methylated histone tails | 390,000 compounds, 0.56% hits | AlphaScreen HP1-beta / biotin-H3K9me3 peptide binding | Potency, µM (doses to about 114 µM), for the others: at the top dose activity change, negative = inhibition, actives largely listed as inhibitors | P83916; further: potency means the concentration at half of the fitted maximal effect; nearly all actives have a fitted effect of over 70% in size
Target sequence (P83916 whole entry, looked up): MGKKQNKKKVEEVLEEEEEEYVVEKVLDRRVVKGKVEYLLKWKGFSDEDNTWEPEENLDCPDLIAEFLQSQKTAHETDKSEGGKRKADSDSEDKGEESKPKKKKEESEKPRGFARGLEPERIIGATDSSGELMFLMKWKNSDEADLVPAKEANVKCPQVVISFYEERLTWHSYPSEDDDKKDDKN
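AlphaScreen: HP1-beta (50 nM) preformed 30 min with biotin-H3(1-18)K9me3 peptide (50 nM) in PBS pH 7.4, 0.01% Tween-20. Compound added for 30 min at RT, then streptavidin donor/nickel chelate acceptor beads (10 ug/mL) for 30 min.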
PLK1 PBD inh = blocks phosphopeptide binding to human PLK1 polo-box domain; P53350; Plk1 PBD binding of FITC phosphopeptide, fluorescence polarization; Potency, µM, inactives show max response, negative = inhibition, actives largely listed as inhibitors; 360,000 compounds, 2.8% hits; AID 720504; further: potency means the concentration at half of the fitted maximal effect; series mostly up to about 57 µM; on the % scale 0 is the no-effect control and ±100 the full control effect; nearly all actives have a fitted effect of over 65% in size
G9a inh = G9a (human) methyltransferase inhibition; Q96KQ7; G9a H3K9 monomethylation, AlphaScreen, 2 h; Potency, µM (titrated, usually from 102 µM), without a hit: at the highest dose activity, negative = inhibition, usual class: inhibitors; 350,000 compounds, 8.8% hits; further: potency means the concentration at half of the fitted maximal effect; on the % scale 0 is the no-effect control and ±100 the full control effect; nearly all actives have a fitted effect of over 75% in size
Target sequence (Q96KQ7 913-1193 limits assumed): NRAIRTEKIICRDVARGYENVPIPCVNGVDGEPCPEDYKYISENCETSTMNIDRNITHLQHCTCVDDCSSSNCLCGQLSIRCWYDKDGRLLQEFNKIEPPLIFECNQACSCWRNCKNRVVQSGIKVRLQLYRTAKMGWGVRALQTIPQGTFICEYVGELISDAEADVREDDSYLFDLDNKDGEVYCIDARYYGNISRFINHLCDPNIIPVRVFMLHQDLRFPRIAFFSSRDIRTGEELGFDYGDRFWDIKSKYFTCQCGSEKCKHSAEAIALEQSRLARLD
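G9a (20 nM) preincubated 15 min RT with compounds, then 500 nM biotinylated H3K9 peptide and 20 uM SAM added; 2 h RT reaction. Monomethyl-H3K9 product detected by AlphaScreen with anti-H3K9me1 antibody, streptavidin donor and anti-rabbit IgG acceptor beads.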
JMJD2A Tudor inh = blocks the human JMJD2A Tudor domain; O75164; AlphaScreen JMJD2A-Tudor / H3K4me3 peptide binding; Potency, µM (highest dose often 114 µM), inactives show at the top dose activity change, negative = inhibition, most hits filed as inhibitors; 390,000 compounds, 4.4% hits; AID 504339; further: potency means the concentration at half of the fitted maximal effect; on the % scale 0 is the no-effect control and ±100 the full control effect; nearly all actives have a fitted effect of over 50% in size
An asterisk follows results filed as active; ? = inconclusive; . = no result shown; ! = not confirmed by another sample; [ ] = another dose, or the depositor's remark. Unless noted, the call rests on the fitted dose curve; in most records, active means well fitted curve in the direction sought with a large enough effect; inconclusive means small, poorly fitted or top-dose-only effect, or another doubt; inactive means no such curve, though single readings can be large; an effect the other way counts as inactive or inconclusive.

SMILES	BAZ2B inh	PI5P4K alpha inh	HP1b binding inh	PLK1 PBD inh	G9a inh	JMJD2A Tudor inh
c1ccc(-c2ccccc2OCCCN2CCCC2)cc1	?	-4	?	-1%	10µM*	8.9µM*
NC(=S)NCCC[C@H](N)C(=O)O	.	.	.	.	1.7µM*!	.
COc1ccc(NC(=O)CSc2nc3c(c(=O)[nH]2)CN(Cc2ccccc2)CC3)cc1Cl	-15%	.	-1%	.	-28%[59 µM]	-18%
O=C(NNC(=O)C1C2C=CC(C2)C1C(=O)O)c1ccccc1O (stereo not drawn)	50µM*	2	37%	-4%	-8%	-17%
CC(C)OCCCNCC(O)c1ccccc1 (stereo not drawn)	79µM*	-6	?	-1%	?	20µM*
CSCC(C)N1CCC(n2nccc2NC(=O)CCCc2ccccc2)CC1 (stereo not drawn)	-17%	-2	40%	?	-1%	-7%
CCOC(=O)C1CCN(C(=O)Cn2cnc3sc(C)c(S(=O)(=O)N4CCCCC4)c3c2=O)CC1	6%	-8	32%	-3%	50µM*	-2%
O=C(NCc1ccc(Cl)cc1)C(=O)Nc1cccc(Br)c1	9%	.	32%	.	38%[59 µM]	-8%
COc1ccc(C)cc1NC(=O)CN(c1cc(C(F)(F)F)ccc1Cl)S(C)(=O)=O	-1%	.	15%	.	-33%[59 µM]	-21%
Cc1sc(NC(=O)C2CCCCC2C(=O)O)c(C(N)=O)c1-c1ccccc1 (stereo not drawn)	-2%	-18	-9%	?	35µM*	-16%
CCC(CC)C(=O)Nc1nnc(-c2cccs2)s1	5%	-7	-13%	30µM*	16µM*	-12%
CC(NC(=O)C(=O)N1CCOCC1)C(c1cccs1)N1CCN(c2ccccc2)CC1 (stereo not drawn)	-8%	1	1%	21µM*	.	?
O=C(C[n+]1ccccc1)c1ccc(NC(=O)c2ccccc2)cc1	-12%	?	16%	-14%	16µM*	?
COc1ccc(S(=O)(=O)NCc2cccn2Cc2cc(C)ccc2C)cc1OC	?	.	-12%	.	-1%[12.7 µM]	-33%
Cc1cc(NC(=O)CSc2nnc(N)s2)c([N+](=O)[O-])cc1C	-12%	6	15%	-18%	?	-17%
O=C(Nc1ccc(Cl)c(Cl)c1)C1C2C=CC3(O2)C1C(=O)N(CCN1CCCCC1)C3C(=O)NC1CCCCC1 (stereo not drawn)	2%	2	12%	1%	45µM*	-13%
CN1CCN(c2oc(-c3ccccc3F)nc2S(=O)(=O)c2ccc(Cl)cc2)CC1	35µM*	7	-35%	-12%	.	?
CN1C(=O)CC(=O)N(C)c2cc(S(=O)(=O)N(C)Cc3ccccc3)ccc21	-5%	-10	?	7.5µM*	?	-28%
CCOC(=O)c1nnc2c(-c3ccc(Cl)cc3)c(C)nn2c1N	-2%	.	35%	.	10%[59 µM]	-1%
COC(=O)[C@H]1C[C@H](OC(=O)NC2CC2)[C@@]2(O)CN(S(=O)(=O)c3ccc(C)cc3)CC2[C@H]1C(=O)OC (stereo partly drawn)	.	-3	.	-5%	.	.
Cc1ccc(S(=O)(=O)N(C)C)cc1NC(=O)c1ccccc1SCC(=O)N1CCCC1	8%	-2	42%	-5%	-3%[12.7 µM]	-9%
C[C@@H]1CN([C@H](C)CO)C(=O)c2cc(NS(=O)(=O)c3cn(C)cn3)ccc2O[C@@H]1CN(C)S(C)(=O)=O	.	-13	47%	-5%	.	-13%
N#C/C(=C\c1ccc(-c2ccc(C(=O)O)cc2)o1)C(=O)Nc1ccccc1C(=O)O	?	.	-5%	.	?	79µM*
Cc1ccc(NC(=O)CCc2c(C)nn(-c3ccc(N4CCOCC4)nn3)c2C)cc1C	-19%[57.1 µM]	-16	11%	27µM*	-7%	?
CCCN1CCC(=O)N(CCO)CC1	-11%[57.1 µM]	-1	27%	-8%	45µM*	-19%
SMILES	BAZ2B inh	PI5P4K alpha inh	HP1b binding inh	PLK1 PBD inh	G9a inh	JMJD2A Tudor inh
O=C(c1ccccc1O)N(Cc1ccccc1)Cc1cccs1	.	.	.	.	.	-18%
CCOC(=O)CN1CC23C=CC(O2)C(C(=O)NC2CCCCC2)C3C1=O (stereo not drawn)	12%	-5	.	-7%	5%	-18%
O=C(c1ccco1)N1CCCC(Nc2ccc3c(c2)OCCO3)C1 (stereo not drawn)	?	2	18%	-1%	.	-26%
CC(C)CCC[C@@H](C)[C@H]1CC[C@H]2[C@@H]3CC[C@@H]4C[C@H](O)CC[C@]4(C)[C@H]3CC[C@]12C	.	.	.	.	-1%[12.7 µM]	.
COC(=O)C1=C(C)NC(C)=C(C(=O)OC)C1c1ccc(-c2cccc([N+](=O)[O-])c2)o1	-26%	5	13%	-16%	79µM*	?
COc1ccc(C/C(C)=N/NC(=O)c2ccc(Cl)cc2)cc1	.	2	32%	3%	29%	-4%
COc1ccc(N2CCC(CNC(=S)Nc3cc(C)ccc3C)C2)cc1 (stereo not drawn)	32µM*	6	?	?	?	40µM*
COc1ccccc1N1CCN(S(=O)(=O)c2ccc(-n3cnnn3)c(C)c2)CC1	4%	6	26%	-13%	?	-17%[57.1 µM]
CCOC(=O)N1CCC(NC(=S)Nc2ccc3nc(N4CCN(C)CC4)cc(C)c3c2)CC1	-16%	-4	15%	-3%	?	-15%
Cc1cccc(N(C)C(=O)C2CCN(S(=O)(=O)c3cccc4nonc34)CC2)c1	-37%	.	-13%	.	-4%[59 µM]	-30%
CCc1ccc2oc(C(=O)NCc3ccccc3)cc(=O)c2c1	4%	.	60%	.	2%[59 µM]	3%
COc1ccccc1NC(=S)NC(=O)/C=C/c1cccs1	.	4	-22%	-5%	45µM*	-11%
CCCn1c(SC(C)C(=O)NC2CCCC(C)C2C)n[nH]c1=O (stereo not drawn)	.	3	.	-22%	.	.
CC(=O)Nc1ccc2nc(NC(=O)c3cccs3)sc2c1	-26%	-4	35%	-10%	45µM*	-10%
COc1ccc(-c2noc(COc3cc(C)c(Br)c(C)c3)n2)cc1OC	8%	.	47%	.	18%[59 µM]	13%
